Data published in PubChem BioAssay (NCATS).
Inconclusive results are not listed. Where a call stands in place of a potency, no number is given. A number with no mark means an inactive call. Calls of active or inactive are those of the source. The call rests on the fitted dose curve; in most records, active means well fitted cell-killing curve with a large enough effect; inconclusive means small, poorly fitted or top-dose-only effect, or effect the other way; inactive means no such curve, though single readings can be large or run the other way.

assay: Viability qHTS for spleen associated tyrosine kinase inhibitor (SYKi) naive MV4-11 cells (AID 1963823); details: MV4-11 AML viability, CellTiter-Glo luminescence, 72 h; series mostly up to 45 µM; further: nearly all actives have a fitted effect of over 40% in size
How it was run: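 SYKi-naive MV4-11 AML cells, 500 per well, were exposed to library compounds for 72 hr at 37 C, 5% CO2. Viability was then read by CellTiter-Glo luminescence after 10 min at room temperature.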
Potency means the concentration at half of the fitted maximal effect.

SMILES	Potency	viability (% of control)
S=c1ssc2c1CCC2	inactive	
O=C(O)c1cc(O[C@@H]2O[C@H](CO[C@@H]3OC[C@@H](O)[C@H](O)[C@H]3O)[C@@H](O)[C@H](O)[C@H]2O)c2ccccc2c1O	inactive	
COC(=O)[C@H](OC(C)=O)[C@H]1C(C)(C)C(=O)[C@H]2CC3=C4CC(=O)O[C@@H](c5ccoc5)[C@]4(C)CCC3[C@@]1(C)C2=O (stereo not given in full)	inactive	
COc1ccc(C2(O)c3ccccc3NC(=O)C2O)cc1 (stereo not given)	inactive	
CC1(C)CCCC2(C)C(C(=O)O)=CCC12 (stereo not given)	inactive	
C[n+]1ccc(-c2c3nc(c(-c4cc[n+](C)cc4)c4ccc([nH]4)c(-c4cc[n+](C)cc4)c4nc(c(-c5cc[n+](C)cc5)c5ccc2[nH]5)C=C4)C=C3)cc1	inactive	
CCCCNc1ncc2c(-c3ccc(S(=O)(=O)N4CCOCC4)cc3)nn(C3CCC(O)CC3)c2n1 (stereo not given)	18.4 nM (active)	
C=Cc1cc(O)cc2nc(-c3ccc(O)c(F)c3)oc12	23500 nM (active)	
CC1=C2C3OC(=O)C(C)C3(O)CCC2(C)CCC1=O (stereo not given)	inactive	
CCOc1nc2c(N)ncnc2n1CC	inactive	
C=CC1(C)C=C2C(=O)OC(=O)C3=C(CCCC3(C)C)C2(O)CC1 (stereo not given)	inactive	
O=C(OCC(O)CO[C@@H]1O[C@H](C(=O)O)[C@@H](O)[C@H](O)[C@H]1O)c1ccccc1 (stereo not given in full)	inactive	
CC(=O)O[C@@H]1C(=O)C(C)=C(CCC(C)CC(=O)O)[C@@]2(C)CCCC(C)(C)C12 (stereo not given in full)	inactive	
Cc1c(C2=CCN(C(=O)N(C)C(C)C)CC2)nnn1-c1cccnc1F	inactive	
C=CC1(C)CC(O)C2(CCC3C(C)(C(=O)O)CCCC3(C)C2=O)C1 (stereo not given)	inactive	
CC(=O)SC[C@@H](Cc1ccccc1)C(=O)NCC(=O)OCc1ccccc1	inactive	
CC(=O)O[C@H]1CC[C@@]2(C)C(CC[C@@H](C)[C@]23Cc2c(O)cc4c(c2O3)CN([C@@H](CCC(=O)O)C(=O)O)C4=O)C1(C)C (stereo not given in full)	inactive	
Nc1nc(Nc2ccc3c(c2)CCC(N2CCCC2)CC3)nn1-c1cc2c(nn1)-c1ccccc1CCC2 (stereo not given)	231 nM (active)	
COc1ccc2c(c1)C[C@H](C(=O)Nc1ccc(-c3cn[nH]c3)cc1OCCN(C)C)CO2	651 nM (active)	
CCCC(=O)c1cc(O)c(O)cc1O	inactive	

SMILES	Potency	viability (% of control)
C=CC(C)(O)CC[C@H]1C(=C)CCC2[C@](C)(C(=O)O)CCC[C@@]21C (stereo not given in full)	inactive	
CC(=O)OC1CC(C(C)(C)O)OC2CCC3(C)OC4=C(C(=O)C=C5C(C)C(OC(C)=O)C6(C)C(C)OC546)C(O)C3C12C (stereo not given)	inactive	
C#CCCCn1cc(-c2cccc3c2N[C@@H](C)CC(=O)N3)cn1	inactive	
CCOC(=O)c1ccc(OCCC2CCN(c3ccc(C)nn3)CC2)cc1	inactive	
C=C1CC[C@H]2C(=C)CC[C@H]3C(=C)C(=O)O[C@@H]3[C@@H]12	4110 nM (active)	
NC(=O)c1ccc(F)c2c1C[C@@H](N(C1CCC1)C1CCC1)CO2	inactive	
CCNC(=O)Nc1ccc(-c2nc3c(c(N4CCOC[C@H]4C)n2)CCN(C2COC2)C3)cc1	461 nM (active)	
CC1(C)CC2C(O)C3=C(CC(C)(O)C2C1)C(=O)OC3 (stereo not given)	inactive	
C=C1C[C@]23C[C@H]1CC[C@H]2[C@]1(C)CCC[C@@](C)(C(=O)O)[C@H]1[C@@H]3C(=O)O	inactive	
C=CC1C(OC2OC(CO)C(O)C(O)C2O)OC=C(C(=O)OC)C1CC1CC(=O)CC(CCc2ccc(O)cc2)O1 (stereo not given)	inactive	
COc1cc2c(cc1O)C1(Cc3ccc4c(c3C1=O)OCO4)N(C)CC2 (stereo not given)	inactive	
COc1ccc(-c2ccccc2)cc1NS(=O)(=O)c1cc(Cl)cc(Cl)c1O	inactive	
CC(=O)C1CCC(=O)N1Cc1ccccc1 (stereo not given)	inactive	
CC(C)(O)/C=C/C1=CC(=O)[C@@](C)(O)C[C@H]1O	inactive	
C[C@H]1C(=O)N2c3ccccc3[C@@]3(O)C[C@@H]4C(=O)N[C@](C)(c5nc6ccccc6c(=O)n54)N1[C@@H]23	inactive	
CC1=CC(=O)[C@]2(O[C@@H]3O[C@@H](C)[C@H](O)[C@@H](O)[C@H]3O)C=CO[C@@H](O[C@@H]3O[C@H](CO)[C@@H](O)[C@H](O)[C@H]3O)[C@H]12	inactive	
O=C(O)CCc1ccc(NCc2cccc3c2CCCN3CCOc2ccccc2)cc1F	inactive	
CCC(C)C1NC(=O)C2CCCN2C(=O)C(NC(C)=O)C(C)OC(=O)C(Cc2ccc(OC)cc2)N(C)C(=O)C2CCCN2C(=O)C(C(C)C)NC1=O (stereo not given)	inactive	
O=C(Nc1ccn(Cc2c(F)cccc2C(F)(F)F)n1)c1c(F)cccc1F		72.8% [at 9.25 µM]
Fc1ccc(N2CCCCC2)c(NC(=S)c2ccncc2)c1	11600 nM (active)	
